A selection: hits, their analogues and other compounds. The true share with any hit is near 4.5%.
EBNA-1 inh = EBNA-1 DNA-binding inhibitors, primary screen, biochemical, fluorescence polarization | inhibition, % at 14.8 µM | 0.34% of 300,000 active; in the data active = inhibition above about 28%
NR3A LBD binder = binders of NR3A ligand-binding domain, primary screen, biophysical, differential scanning fluorimetry, uHTS. Glutamate receptor ionotropic, NMDA 3A (GRIN3A) ligand-binding domain. NR3A LBD differential scanning fluorimetry, Tm shift; 0% = protein alone, 100% = glycine-bound protein. Tm shift relative to glycine control, % at 25 µM. 2.5% of 340,000 active;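 active = melting temperature shift of at least 10% of the positive control shift, at one fixed dose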
Rpn11 block = Rpn11 (PSMD14) deubiquitinase inhibitors, primary screen, biochemical, fluorescence polarization, uHTS. inhibition, % at 20 µM. 26S proteasome non-ATPase regulatory subunit 14 (Homo sapiens), O00487. human 26S proteasome, Ub4-pepOG fluorescence polarization; 20S core pre-blocked with epoxomicin. 0.59% of 360,000 active;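 active = inhibition at 20 µM, scaled to each plate's controls, above about 33%, limit read from the data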
ZTA counter = counter-screen for EBNA-1 inhibitors: inhibitors of Epstein-Barr virus ZTA. P03206. 0.15% of 320,000 active. ZTA-DNA binding, fluorescence polarization. inhibition, % at 11 µM. AID 2234; in the data active = inhibition above about 33%
dFosB activator = activators of delta FosB homodimer, primary screen, biochemical, fluorescence polarization, TAMRA-CDK5 oligo, single point | Protein FosB (Mus musculus), P13346 | purified delta FosB; percent of positive-control signal above neutral wells | activation, % at 25 µM | 0.99% of 340,000 active;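 active = mean activation above about 17%, with every replicate also reaching it, limit read from the data, passing the limit was not always enough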
TPT1 inh = Candida albicans TPT1 enzyme inhibitors, primary screen, biochemical, fluorescence polarization; tRNA 2'-phosphotransferase TPT1 (Candida albicans SC5314); recombinant caTPT1, FP RNA substrate dephosphorylation; inhibition, % at 5 µM; 0.81% of 300,000 active;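 active = inhibition above the mean of all tested compounds plus 3 SD, set per screening campaign, cut at about 24% in these data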;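 note: plate controls were DMSO alone for no effect and ferristatin control at 100 nM for full effect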
TPT1 inh confirm = Candida albicans TPT1 inhibitors, confirmation, biochemical, fluorescence polarization, triplicate; shares compounds with TPT1 inh; recombinant caTPT1, RNase T1 coupled; inhibition, % at 5 µM; 74% of 2,400 active;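 active = inhibition above the primary screen limit, the mean inhibition of all tested compounds plus 3 SD, cut at about 25% in these data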
RNase T1 counter = RNase T1 inhibitors, counter-screen for TPT1 inhibitor project, biochemical, fluorescence polarization; RNase T1 cleavage, 1536-well; AID 2153, 2009; shares compounds with TPT1 inh; inhibition, % at 5 µM; 83% of 2,400 active;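 active = inhibition above the solvent-only control well mean plus 3 SD, limit set per screening run, cut at about 23% in these data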;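 note: plate controls were DMSO wells with enzyme for no effect and wells without RNase T1 for full effect; inhibitors block cleavage so intact labeled substrate keeps polarization high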
Rpn11 confirm = Rpn11 (PSMD14) deubiquitinase inhibitors, confirmation, biochemical, fluorescence polarization, single concentration. shares compounds with Rpn11 block. purified human 26S proteasome, Ub4-pepOG fluorescence polarization; proteasome pretreated with epoxomicin. inhibition, % at 20 µM. 29% of 1,900 active
MMP-2 inh = MMP-2 enzyme inhibition, confirmation, counter-screen for RPN11 inhibitor project, biochemical, fluorescence, single concentration; inhibition, % at 20 µM; shares compounds with Rpn11 block; recombinant MMP-2, FRET peptide cleavage fluorescence; 4% of 1,900 active;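 note: human MMP-2 activated beforehand with APMA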
Thrombin inh = bovine thrombin protease inhibition, confirmation, counter-screen for Rpn11 inhibitor project, biochemical, fluorescence polarization, single concentration; inhibition, % at 20 µM; bovine thrombin cleavage of Ub4-pepOG; shares compounds with Rpn11 block; AID 602333, 2012; 13% of 1,900 active;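 active = mean inhibition at least 40% at 20 µM, or signal 3 deviations below plate average, so some actives read negative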;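 note: plate controls were thrombin with DMSO for no effect and buffer wells lacking thrombin for full effect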
* = called active by the depositor. Cut-off read from the data, not from the text of the source, unless noted: active = inhibition above about 40%; inactive = the rest.

What do the screens show for `Cc1c(C(=O)N2CCC2(C)C(=O)O)oc2ccccc12` (stereo unspecified)?
Rpn11 block: 5

How did CCCCn1c(O)c(/C=C/C=C/C=Nc2ccccc2)sc1=S do in these assays?
EBNA-1 inh: -11; NR3A LBD binder: 5; Rpn11 block: 81*; ZTA counter: 8; dFosB activator: -3; TPT1 inh: 44*; TPT1 inh confirm: 20; RNase T1 counter: 28*; Rpn11 confirm: 35; MMP-2 inh: 19; Thrombin inh: 37

How did CC[C@@H]1C/C=C\Cc2ccccc2[C@H](C(=O)C[C@@H](O)CC(C)=O)OC1=O do in these assays?
NR3A LBD binder: -5; Rpn11 block: 2; dFosB activator: 2

How did COc1ccc2cc(C(=O)NCCO)sc(=O)c2c1OC do in these assays?
EBNA-1 inh: 13; NR3A LBD binder: -1; Rpn11 block: -2; ZTA counter: 0; dFosB activator: -10; TPT1 inh: 1

How did O=C(O)COc1ccccc1/C=C1\SC(=S)N(NC(=O)c2ccccc2O)C1=O do in these assays?
EBNA-1 inh: 0; NR3A LBD binder: -2; Rpn11 block: 41*; ZTA counter: 8; dFosB activator: 8; TPT1 inh: 31*; TPT1 inh confirm: 31*; RNase T1 counter: 40*; Rpn11 confirm: 58*; MMP-2 inh: -9; Thrombin inh: 54*

How did Cc1cc(C)c2ccc(=O)n(CC(=O)N/N=C/c3ccccc3Cl)c2n1 do in these assays?
EBNA-1 inh: -5; NR3A LBD binder: 0; Rpn11 block: 5; ZTA counter: 5; dFosB activator: -11; TPT1 inh: -5

Results for COC(=O)c1ccc(N2NC(=O)/C(=C/c3cc(OC)c(O)c(OC)c3)C2=O)cc1 ?
EBNA-1 inh: -9; NR3A LBD binder: -1; Rpn11 block: 54*; ZTA counter: -4; dFosB activator: -6; TPT1 inh: 103*; TPT1 inh confirm: 99*; RNase T1 counter: 121*; Rpn11 confirm: 62*; MMP-2 inh: -23; Thrombin inh: 5
